Data on 14 compounds can be found in PubChem BioAssay (NCI).

About 83,000 compounds went through this panel and 20% of them were active in at least one assay; those are over-represented in the sample as a whole.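 Single-concentration screen, 48 h exposure, 96-well plates. Endpoint: percent growth. Below 10 = active.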 Unmarked numbers belong to inactive results. Activity calls are given as the source filed them.

Among the test systems are HT29 colon; SNB-75 CNS; SNB-19 CNS; U251 CNS; PC-3 prostate; SK-MEL-5 melanoma; UACC-62 melanoma; LOX IMVI melanoma; SK-MEL-28 melanoma; SK-MEL-2 melanoma.
What all share (assay): NCI-60 one-dose screen, 48 h (100 = growth as untreated, 0 = no growth, -100 = all killed)
Holding throughout (details): 10 µM unless noted

As to `N#Cc1c(N2CCOCC2)nc2sc3cc(Cl)ccc3n2c1=N`, the growth in the assay with HT29 colon is 98.5%; with SNB-75 CNS, 63.7%; with SNB-19 CNS, 77.8%; in the assay on U251 CNS it was 96.6%; with PC-3 prostate it was 75.9%; with SK-MEL-5 melanoma, 78.3%. Besides, the growth in the assay on UACC-62 melanoma is 89.4%; with LOX IMVI melanoma it was 93%; with SK-MEL-28 melanoma, 103%; in the assay on SK-MEL-2 melanoma, 103%.
With `Nc1nonc1-c1nc2ccccc2n1CC(=O)Nc1ccc2c(c1)COC2=O`, the growth in the assay with HT29 colon is 85.1%; with SNB-75 CNS, 36.5%; in the assay with SNB-19 CNS, 87.6%; in the assay with U251 CNS, 94.4%; in the assay with PC-3 prostate, 80%; with SK-MEL-5 melanoma it was 77.8%. The growth in the assay on UACC-62 melanoma was 72.9%; in the assay with LOX IMVI melanoma, 73.2%; in the assay with SK-MEL-28 melanoma it was 93.1%; in the assay on SK-MEL-2 melanoma it was 89.4%.
Turning to `CC(C)(C)c1cc(O)c(O)c(C(C)(C)C)c1`, the growth in the assay on HT29 colon was 53.9%; in the assay on SNB-75 CNS, 60.8%; in the assay with SNB-19 CNS, 56.9%; with U251 CNS it was 36%; in the assay on PC-3 prostate, 39.3%; in the assay on SK-MEL-5 melanoma, 70.4%. Besides, the growth with UACC-62 melanoma is 33%; with LOX IMVI melanoma, 47.3%; in the assay with SK-MEL-28 melanoma, 74.9%; with SK-MEL-2 melanoma it was 76.6%.
As for `Nc1nc(N)c([N+](=O)[O-])c(=O)[nH]1`, the growth with HT29 colon is 98.6%; in the assay on SNB-75 CNS, 106%; in the assay on SNB-19 CNS, 108%; in the assay on U251 CNS it was 102%; in the assay with PC-3 prostate it was 94.5%; with SK-MEL-5 melanoma, 102%. In addition, the growth was 105% in the assay on UACC-62 melanoma, 105% with LOX IMVI melanoma, 107% in the assay on SK-MEL-28 melanoma and 84.2% with SK-MEL-2 melanoma.
Take `Cn1cc(-c2nc(-c3c[nH]c4ncccc34)cs2)c2cccnc21`: the growth in the assay with HT29 colon is 73.1%; in the assay on SNB-75 CNS, 47.1%; with SNB-19 CNS it was 82.5%; in the assay on U251 CNS, 71.6%; in the assay on PC-3 prostate, 76.6%; with SK-MEL-5 melanoma, 57.8%. The growth is 58.6% in the assay with UACC-62 melanoma, 54.3% with LOX IMVI melanoma, 90.6% in the assay with SK-MEL-28 melanoma and 52.7% with SK-MEL-2 melanoma.
For the compound `COc1ccc(-c2c3c(nn2-c2ccc(N)cc2)CCc2cnoc2-3)cc1OC`, the growth with HT29 colon was 93.6%; with SNB-75 CNS it was 79.4%; in the assay with SNB-19 CNS, 90.3%; with U251 CNS, 89.1%; in the assay on PC-3 prostate, 64.3%; with SK-MEL-5 melanoma it was 76%. Moreover, the growth is 80% with UACC-62 melanoma, 86.4% with LOX IMVI melanoma, 116% with SK-MEL-28 melanoma and 101% in the assay on SK-MEL-2 melanoma.
In the case of `CCN(CC)c1ccc(C(O)C2=CC(=O)c3ccccc3C2=O)cc1` (stereo not given), the growth in the assay on HT29 colon was 9.6% (active); with SNB-75 CNS, 24.9%; in the assay on SNB-19 CNS it was 15.3%; with U251 CNS, -80.9% (active); in the assay with PC-3 prostate, -2.59% (active); in the assay on SK-MEL-5 melanoma, -38% (active). The growth with UACC-62 melanoma is -45.3% (active); in the assay on LOX IMVI melanoma, -51.8% (active); in the assay with SK-MEL-28 melanoma it was -23.1% (active); in the assay with SK-MEL-2 melanoma, -27.9% (active).
For the compound `Cc1nn(-c2ccc(Cl)cc2)c2nc3c(nc12)C(=O)C(=O)c1ccccc1-3`, the growth with HT29 colon was 4.77% (active); in the assay on SNB-75 CNS, -2.08% (active); in the assay with SNB-19 CNS, 62.4%; in the assay with U251 CNS it was 77.5%; in the assay with PC-3 prostate it was 73.9%; in the assay with SK-MEL-5 melanoma, 43.8%. The growth with UACC-62 melanoma was 73.3%; in the assay with LOX IMVI melanoma, 62.6%; in the assay with SK-MEL-28 melanoma, 67.2%; in the assay with SK-MEL-2 melanoma it was 99.1%.
For `O=C(COC(=O)[C@H](C[Se][Se]C[C@H](NC(=O)c1ccc(Br)cc1F)C(=O)OCC(=O)c1ccc(F)cc1)NC(=O)c1ccc(Br)cc1F)c1ccc(F)cc1`, the growth in the assay with HT29 colon was 3.66% (active); with SNB-75 CNS, -100% (active); in the assay on SNB-19 CNS it was -86.3% (active); in the assay on U251 CNS, -100% (active); in the assay on PC-3 prostate it was -51.6% (active); with SK-MEL-5 melanoma it was -18.8% (active). Further, the growth was -4.12% (active) with UACC-62 melanoma, -83% (active) in the assay on LOX IMVI melanoma, -90.6% (active) in the assay on SK-MEL-28 melanoma and -58.9% (active) in the assay with SK-MEL-2 melanoma.
Consider `C[N+]1(CCc2ccccc2)CCC(CCC2CC[N+](C)(CCc3ccccc3)CC2)CC1` (stereo not given), for which the growth was 94% in the assay on HT29 colon; 83.9% in the assay with SNB-75 CNS; 98.1% in the assay on SNB-19 CNS; 87.9% in the assay on U251 CNS; 101% in the assay with PC-3 prostate; 100% in the assay on SK-MEL-5 melanoma. In addition, the growth is 85.7% in the assay on UACC-62 melanoma, 102% in the assay with LOX IMVI melanoma, 111% in the assay on SK-MEL-28 melanoma and 119% in the assay with SK-MEL-2 melanoma.
As to `S=C(Nc1ccc(C2=NCCN2)cc1)Nc1ccc(C2=NCCN2)cc1`, the growth is 101% in the assay with HT29 colon; 110% in the assay with SNB-75 CNS; 105% with SNB-19 CNS; 97.9% in the assay with U251 CNS; 100% with PC-3 prostate; 96.6% in the assay on SK-MEL-5 melanoma. Besides, the growth in the assay on UACC-62 melanoma is 107%; with LOX IMVI melanoma, 96.7%; in the assay on SK-MEL-28 melanoma, 110%; in the assay on SK-MEL-2 melanoma it was 111%.
Consider `O=C(/C=C/c1cc2ccccc2[nH]c1=O)c1ccc(O)cc1`, for which the growth was 55.5% with HT29 colon; 40.3% with SNB-75 CNS; 57.4% in the assay on SNB-19 CNS; 21.9% in the assay with U251 CNS; 10.5% in the assay with PC-3 prostate; 96.1% in the assay on SK-MEL-5 melanoma. For the same compound, the growth is 83.8% with UACC-62 melanoma, 26.8% in the assay with LOX IMVI melanoma, 99.9% with SK-MEL-28 melanoma and 83.7% in the assay on SK-MEL-2 melanoma.
Turning to `CCN(CC)CCOc1ccccc1-n1c(C)ccc1-c1ccccc1`, the growth is 34.5% with HT29 colon; 93% in the assay on SNB-75 CNS; 102% in the assay on SNB-19 CNS; 85.3% in the assay on U251 CNS; 62.8% with PC-3 prostate; 90.8% with SK-MEL-5 melanoma. Also, the growth is 106% in the assay on UACC-62 melanoma, 88.5% in the assay on LOX IMVI melanoma, 119% with SK-MEL-28 melanoma and 102% with SK-MEL-2 melanoma.
For `O=C(Nc1cccc(C(F)(F)F)c1)Nc1ccc(OCc2nnc(-c3ccc(Cl)cc3)o2)c(F)c1`, the growth in the assay on HT29 colon was 60.2%; in the assay with SNB-75 CNS, 39.4%; in the assay with SNB-19 CNS, 69.9%; in the assay with U251 CNS it was 52.7%; with PC-3 prostate, 45.9%; with SK-MEL-5 melanoma, 77.5%. Moreover, the growth with UACC-62 melanoma is 68.8%; in the assay with LOX IMVI melanoma it was 63.5%; in the assay on SK-MEL-28 melanoma, 73.5%; in the assay with SK-MEL-2 melanoma, 78.7%.
